Screening data from PubChem BioAssay.
A selection: hits, their analogues and other compounds. The true share with any hit is near 5.7%.
KB-3-1 tox: kills parental KB-3-1 adenocarcinoma cells. KB-3-1 viability, CellTiter-Glo ATP luminescence, 72 h. Potency, µM (highest dose often 46.1 µM), hits mostly cytotoxic. actives 1.4% (n = 400,000). AID 1347075; note: potency is the fitted concentration of half-maximal effect; nearly all actives have a fitted effect of over 60% in size
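Parental KB-3-1 viability, qHTS format: 72 h compound exposure, 37 °C; CellTiter-Glo; media-only wells and DMSO plates as controls; concentration-effect fits on corrected data.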
PI4K2A block: PI4K2A (human) kinase inhibition; purified PI4K2A, ADP-Glo luminescence, 1 h; stronger effect = lower value; AID 1346378; actives 0.13% (n = 420,000); activity change, negative = inhibition, % at 76.9 µM; Q9BTU6; in the data active = activity change below about -50%; inconclusive = mostly about -30% to -49%;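 note: -100% = wells without enzyme as full effect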
Target sequence (Q9BTU6 whole entry, looked up): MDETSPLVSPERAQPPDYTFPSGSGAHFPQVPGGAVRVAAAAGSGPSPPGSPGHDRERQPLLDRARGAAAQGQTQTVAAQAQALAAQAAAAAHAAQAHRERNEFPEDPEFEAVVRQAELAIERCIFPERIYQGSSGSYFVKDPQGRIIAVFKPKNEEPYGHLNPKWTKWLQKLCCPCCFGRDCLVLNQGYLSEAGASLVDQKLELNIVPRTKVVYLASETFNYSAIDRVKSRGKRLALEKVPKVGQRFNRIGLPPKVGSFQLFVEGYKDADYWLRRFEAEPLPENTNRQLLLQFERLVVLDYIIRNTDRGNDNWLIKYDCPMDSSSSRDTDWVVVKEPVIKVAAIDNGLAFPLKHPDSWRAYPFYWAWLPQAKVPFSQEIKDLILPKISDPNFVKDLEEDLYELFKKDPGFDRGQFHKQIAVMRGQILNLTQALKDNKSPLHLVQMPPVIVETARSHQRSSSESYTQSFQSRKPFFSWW
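In this quantitative HTS, ADP production by PI4K2A was quantified luminescently after 1 h at ambient temperature; 100 microM adenosine served as plate-quality control.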
Nrf2 block: inhibitors of Nrf2 signaling; A549 ARE-Fluc reporter, luciferase luminescence, 18-24 h; Potency, µM (titrated, usually from 46 µM), for the others: top-dose activity change, negative = inhibition, hits mostly inhibitors; actives 2.1% (n = 360,000); note: potency is the fitted concentration of half-maximal effect; nearly all actives have a fitted effect of over 60% in size
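A549 ARE_Fluc cells, 5000/well, 5% FBS OPTI-MEM; compounds in dose-response, 18-24 h at 37 °C/5% CO2; CellTiter-Fluor viability read (Ex 405/Em 525), then BugLite luciferase luminescence = Nrf2 activity.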
KB-V1 MDR tox: KB-V1 MDR subline cytotoxicity; KB-V1 MDR cells viability, CellTiter-Glo, 72 h; Potency, µM (doses to about 46.1 µM), usual class: cytotoxic; actives 3.4% (n = 400,000); note: potency is the fitted concentration of half-maximal effect; nearly all actives have a fitted effect of over 60% in size
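KB-V1 cells (P-gp-expressing MDR subline of KB-3-1) in phenol-red-free DMEM with 10% FBS were exposed to library compounds over a concentration series for 72 h at 37 degrees C. Viability read by CellTiter-Glo luminescence; concentration-effect curves fitted after normalization.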
A549 viability: counter-screen for Nrf2 inhibitors: cytotoxicity in A549 cells; actives 0.16% (n = 390,000); Potency, µM (top dose mostly 46 µM), for the others: at the highest dose activity change, negative = cytotoxicity, usual class: inhibitors; A549 ARE-Fluc cells, CellTiter-Fluor viability, 18-24 h; note: potency is the fitted concentration of half-maximal effect
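Cytotoxicity counterscreen: CellTiter-Fluor fluorescence was measured in A549 ARE_Fluc cells after 18-24 h of compound exposure in a concentration series. The subsequent BugLite luminescent read reports ARE-luciferase activity.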
Giardia killer: Giardia lamblia killing. Giardia lamblia trophozoite viability. activity change, % at 7.66 µM, hits read low. AID 540267. actives 0.15% (n = 340,000); in the data active = activity change below about -80%; inconclusive = between about -30% and that limit;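 note: parasites exposed to compound for two days anaerobically before the ATP read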
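Trophozoite viability was measured as ATP-dependent luminescence, read 15-30 min after reagent addition. Before that, parasites at 100 cells/well were exposed to compounds for 48 h, anaerobically, at 37 deg C.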
Starred values were filed as active, the others as inactive; i = inactive; u = inconclusive; x = no result shown; [ ] = remark or other dose. Unless noted, calls come from the whole dose curve; as a rule, active = well fitted curve in the direction sought with a large enough effect; inconclusive = small, poorly fitted or top-dose-only effect, or another doubt; inactive = no such curve, though single readings can be large; an effect the other way counts as inactive or inconclusive. Unless noted, % is set by controls: 0 for no effect and ±100 for the full control effect.

SMILES	KB-3-1 tox	PI4K2A block	Nrf2 block	KB-V1 MDR tox	A549 viability	Giardia killer
O=C(O)c1cccc(Nc2nc3ccccc3nc2NS(=O)(=O)c2ccc(F)cc2)c1	i	-1.7	7.3%	u	0.8%	-4.6
CCN(CC)S(=O)(=O)c1csc(C(=O)Nc2ccccn2)c1	i	1.8	7.7%	23.1µM*	-8.5%	11.5
COc1ccccc1NC(=O)C1CCN(C(=O)c2sc3nc[nH]c(=O)c3c2C)CC1	x	-3.8	x	x	-16.1%	x
CCCCc1c(C)nc2c(-c3ccc(OC)cc3)c(C)[nH]n2c1=O	u	-0.1	20.6µM*	u	-15.7%	x
COc1ccc(OC)c(Nc2cc(-c3ccccc3)nc(N)n2)c1	1.03µM*	-14.9	u	1.3µM*	-20.2%	-6.3
O=C1N(CC[C@@H](O)c2ccccc2)CCC12CCC(c1ccccc1)CC2 (some centres undefined)	x	-4.2	x	x	x	x
COc1ccccc1NC(=O)C(C)OC(=O)c1cc2ccccc2[nH]1 (centres undefined)	u	0.5	20.6µM*	i	-0.2%	22.1
Cc1nc(N2CCN(C)CC2)c2c3c(sc2n1)CCCC3	i	3.1	u	i	-26.1%	-2.0
O=C(CNC(=O)c1ccccc1)OCC(=O)c1ccc2ccccc2c1	i	x	3.4%	i	-8.6%	7.2
COc1ccccc1-c1nn2c(C(F)(F)F)nnc2s1	u	2.1	-2.0%	7.31µM*	-8.3%	2.0
Cc1cc2ccccc2cc1C(=O)c1ccccc1	i	-5.2	u	i	1.5%	-1.3
Cc1ccc(CCS(=O)(=O)c2ccc(C(C)(C)C)cc2)cn1	i	-2.9	8.2µM*	u	-3.8%	17.4
CC(=O)O[C@H]1C(=O)[C@]2(C)[C@H]([C@H](OC(=O)c3ccccc3)[C@]3(O)C[C@H](OC(=O)[C@H](O)[C@@H](NC(=O)c4ccccc4)c4ccccc4)C(C)=C1C3(C)C)[C@]1(OC(C)=O)CO[C@@H]1C[C@@H]2O	0.164µM*	-2.3	-26.3%	18.4µM*	u	u
Cc1cc(N2CCN(C(c3ccccc3)c3ccc(Cl)cc3)CC2)n2ncnc2n1 (centres undefined)	i	0.6	-14.8%	i	1.3%	4.0
O=C(C[n+]1cccc2cc(Cl)ccc21)c1ccc2ccccc2c1	u	x	x	i	x	x
COc1ccc(/C=N/NC(N)=S)cc1	i	5.7	3.4%	u	-18.3%	-1.3
Cc1ccc(-n2c(SCc3cccc(F)c3)nc3ccccc3c2=O)cc1	x	2.3	x	x	x	x
CC1CCCN(C(=O)c2ccc([N+](=O)[O-])o2)C1 (centres undefined)	i	-6.1	-12.0%	i	3.4%	-84.3*
O=C(Nc1cccc(Cl)c1)c1ccc2c(c1)OCCO2	i	-12.7	105.9%	i	1.7%	-19.7
COc1ccc(C(=O)c2ccc(Cl)c([N+](=O)[O-])c2)cc1	1.16µM*	4.3	u	u	2.6%	-11.3
CCc1ccccc1NC(=O)c1cc(S(=O)(=O)N2CCc3ccccc32)cn1C	i	-2.5	-14.0%	i	-3.8%	-23.5
CCOC(=O)N=Nc1c2ccccc2c2nc3no[nH]c3nc12	1.46µM*	-25.8	0.651µM*	2.91µM*	0.92µM*	-96.4*
CC(C)CC(=O)NC(NC(=S)Nc1cccc2cccnc12)C(Cl)(Cl)Cl (centres undefined)	u	-1.3	20.6µM*	i	-20.7%	9.3
Cc1nn(Cc2ccc(Cl)c(Cl)c2)c(C)c1NC(=O)c1sc2ccccc2c1Cl	u	-0.2	14.6µM*	u	-26.0%	3.8
COC(=O)[C@]12C[C@H](CC(=O)N3CCC(c4ccccc4)CC3)C(=O)N(Cc3cccc4ccccc34)C1=C[C@H](COCc1ccccc1)O[C@@H]2C	x	-2.3	x	x	x	x
SMILES	KB-3-1 tox	PI4K2A block	Nrf2 block	KB-V1 MDR tox	A549 viability	Giardia killer
O=C(NCC1CCCO1)c1cnn2c(C(F)F)cc(C3CC3)nc12 (centres undefined)	i	-10.0	u	6.51µM*	-26.4%	8.4
COCCCN1C(=O)[C@H](CC(=O)N2CCN(C(=O)C3CC3)CC2)[C@]2(C(=O)OC)CCCCC=C12	x	2.1	x	x	x	x
Cc1cc(NC(=O)c2ccc(Br)o2)ccc1NC(=O)c1ccco1	u	u	22.5%	10.3µM*	0.5%	-0.7
Cc1ccc(CN2C(=O)C(=O)c3cc(C)ccc32)cc1	u	13.6	21.1%	u	1.4%	4.4
CCOC(=O)N1CCN(C(=O)C(c2ccccc2)c2ccccc2)CC1	i	-1.1	-4.0%	4.11µM*	-2.6%	-7.4
CC(c1ccccc1)c1nnc(NC(=O)c2ccc3c(c2)OCO3)s1 (centres undefined)	u	0.0	u	14.6µM*	-0.7%	-8.0
CN=C1c2cc3cc(OC)ccc3n2CCN1Cc1ccccc1	8.2µM*	-3.6	0.2%	16.4µM*	-15.6%	-0.2
Cc1nn(-c2ccccc2)c2sc(C(=O)NCC3CCCO3)cc12 (centres undefined)	x	-0.3	x	x	x	x
[N-]=[N+]=CC(=O)CNC(=O)[C@@H](Cc1ccccc1)N1C(=O)c2ccccc2C1=O	i	-1.7	x	i	13µM*	8.6
Cc1nc(N2CCN(C(=O)c3ccco3)CC2)c2c3c(sc2n1)CCCC3	i	0.9	u	20.6µM*	-22.5%	0.2
CC1Cc2cc(-c3csc(NC(=O)Cc4ccccc4)n3)ccc2N1S(C)(=O)=O (centres undefined)	20.6µM*	-1.4	14.6µM*	3.26µM*	-24.3%	6.2
Oc1ccc(N2CCN(c3ccnc4cc(Cl)ccc34)CC2)cc1	16.4µM*	3.7	-5.4%	14.6µM*	1.4%	-1.1
COc1ccccc1C(=O)Nc1ccc(C(=O)/C=C/c2cccs2)cc1	i	2.1	u	23.1µM*	-6.2%	5.4
Cn1c2ccccc2c2ncn(Cc3ccco3)c(=O)c21	i	-2.2	-7.8%	u	-8.6%	-6.4
CC(C)c1ccccc1NC(=O)COC(=O)CCN1C(=O)/C(=C\C=C\c2ccccc2)SC1=S	i	0.6	10.3µM*	i	u	3.8
Cn1cc(P(=O)(c2ccccc2)c2ccccc2)c2ccccc21	x	x	3.5%	x	8.7%	x
Cc1sc(-n2c(C)cc(/C=N/n3cnnc3)c2C)c(C#N)c1C	i	4.4	14.6µM*	u	-15.5%	12.2
Cc1ccoc1C(=O)Nc1ccc(CC(=O)O)cc1	u	-13.2	1.03µM*	u	-8.2%	-17.6
Cc1cc(Nc2ccc(C(C)C)cc2)n2ncnc2n1	14.6µM*	1.5	-21.1%	7.31µM*	-3.1%	-7.4
